Assay outcomes as filed in PubChem.
Integrin act MD – activators of alpha7 integrin expression for muscular dystrophy | 0.064% of 350,000 active | Potency, µM (highest dose often 38.3 µM), usual class: activators | alpha7betagal myoblasts, beta-gal FDG fluorescence, 48 h; also: nearly all actives have a fitted effect of over 60% in size
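Alpha7betagal+/- myoblasts (passage 13) were plated 16-24 hr, then exposed to compounds (1:260 dilution of DMSO stock) for 48 hours at 37C. After MPER lysis, β-galactosidase reporter activity was read as FDG fluorescence (ex 480/em 540) after 30 minutes.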
B2AR arrestin – recruits beta-arrestin to the human beta2-adrenergic receptor; beta-arrestin recruitment to beta2AR, cell-based reporter; 0.02% of 330,000 active; AID 492947; Potency, µM (highest dose often 46.1 µM), most hits filed as activators; also: nearly all actives have a fitted effect of over 65% in size
DRD3 antagonist – blocks the human D3 dopamine receptor; D3R cells, DiscoveRx beta-arrestin luminescence, antagonist mode; active compounds read low; 2.5% of 360,000 active; max response, negative = inhibition, %; P35462; in the data active = max response below about -50%; inconclusive = no clear call, values can overlap the other calls
Target sequence (P35462 whole entry, looked up): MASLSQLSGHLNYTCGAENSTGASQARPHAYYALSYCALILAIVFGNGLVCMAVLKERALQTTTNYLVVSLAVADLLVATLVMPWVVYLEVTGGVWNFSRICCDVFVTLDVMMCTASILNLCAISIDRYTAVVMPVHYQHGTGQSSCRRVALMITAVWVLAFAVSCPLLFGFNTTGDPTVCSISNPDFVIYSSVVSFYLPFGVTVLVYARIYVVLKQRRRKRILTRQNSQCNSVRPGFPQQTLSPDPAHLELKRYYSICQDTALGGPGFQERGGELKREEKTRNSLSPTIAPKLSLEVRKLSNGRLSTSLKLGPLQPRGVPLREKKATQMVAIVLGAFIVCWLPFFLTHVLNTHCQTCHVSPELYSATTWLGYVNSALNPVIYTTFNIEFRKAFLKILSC
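Cells plated overnight at 1500 cells/well, then exposed to library compounds with dopamine controls for 90 minutes at 37 degrees C. DiscoveRx reagent added for 30–60 minutes at room temperature; luminescence read, quantitative HTS format.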
mIDH1 inhibitor – human IDH1 R132H inhibition; Potency, µM (top dose mostly 76.6 µM), usual class: inhibitors; O75874; 0.093% of 390,000 active; AID 602179; IDH1-R132H enzyme, NADPH consumption, diaphorase/resazurin fluorescence; also: nearly all actives have a fitted effect of over 65% in size
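IDH1-R132H (0.5 ug/mL dispensed) in pH 7.5 Tris buffer was preincubated 30 min with compound, then given a substrate mix of 0.016 mM NADPH and 2 mM alpha-KG for 80 min at room temperature; remaining NADPH was read by diaphorase/resazurin fluorescence.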
D3 ag – agonists of human D3 dopamine receptor | P35462 | D3R DiscoveRx beta-arrestin cells, luminescence, 90 min | max activation, % | 0.58% of 410,000 active; in the data active = max activation above about 30%
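Cells at 1500/well, incubated overnight, then treated with pinned compounds (dopamine as control) for 90 min at 37 degrees C. DiscoveRx reagent added for 30 - 60 minutes at room temperature; luminescence read.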
Hits are given with their value; n = inactive; u = inconclusive; x = no result shown. Only some compounds are listed: those with a hit (about 2.9% of all), similar ones and a draw of the others. Unless noted, calls follow the shape of the dose curve; as a rule, active = well fitted curve in the direction sought with a large enough effect; inconclusive = small, poorly fitted or top-dose-only effect, or another doubt; inactive = no such curve, though single readings can be large; an effect the other way counts as inactive or inconclusive.

SMILES	Integrin act MD	B2AR arrestin	DRD3 antagonist	mIDH1 inhibitor	D3 ag
COc1cc2[nH]c(=S)nc(NCCCOC(C)C)c2cc1OC	n	n	-78.3	n	n
CC(=O)Nc1ccc(NC(=O)c2nc(S(=O)(=O)Cc3ccccc3)ncc2Cl)cc1	n	n	n	n	n
Cc1cc(NC(=O)c2c(F)cccc2F)n(-c2nc3ccccc3[nH]2)n1	n	n	-96	n	37
CN(CCO)CCOCCOc1cccc2ccccc12	n	n	n	n	n
CCCCCC(C)n1[nH]c(=O)cc1N (configuration not stated)	n	n	-109	n	n
Cc1coc2c1c(C)cc1oc(=O)c(CC(=O)NCc3ccc(Cl)cc3)c(C)c12	x	x	x	n	n
O=C(O)C1(C(=O)O)CCCC1	n	x	n	n	n
Cc1cc2c(NCCc3ccccc3)ncnc2s1	n	n	n	n	n
CCc1cc(C(=O)c2ccc(Br)cc2)c(NC(=O)CN(CC)CC)s1	n	n	-62	n	n
O=C(CSc1nc2[nH]ncc2c(=O)[nH]1)NCc1ccc(F)cc1	n	n	-50.1	n	n
CCCCNc1nc(Oc2ccc(=O)n(-c3ccccc3)n2)nc(N(CC)CC)n1	x	x	x	x	n
COc1cc(C(C)=O)ccc1OCCCN1CCC(c2noc3cc(F)ccc23)CC1	x	x	x	x	n
COc1cccc2c1cc1c(=O)n(CC(=O)NCc3ccc(C)o3)nc(C)n12	x	x	x	n	n
O=C(c1ccc2c(c1)N(Cc1cccc(Cl)c1)C(=O)c1ccccc1S2=O)N1CCN(c2cccc(C(F)(F)F)c2)CC1 (configuration not stated)	x	x	x	n	n
Cc1c(NC(=O)CSc2nnc(-c3cccc(Cl)c3)o2)c(=O)n(-c2ccccc2)n1C	n	n	-71.6	n	n
CC(C)(C)c1ccccc1OCCOCCNCc1ccccc1	n	n	-78	n	n
Cc1ccccc1NC(=O)Cc1nc(COC(=O)c2ccc(NC(N)=O)cc2)cs1	n	n	n	n	n
O=C(Cc1ccccc1)Nc1cccc(-c2nc3cccnc3s2)c1	x	x	x	n	78
Cc1ccc(-c2cccc(C(=O)NCc3ccccc3)n2)c2ccccc12	n	n	-59	n	n
N/C(=N\O)c1ccc(N2CCN(c3ncccc3C(F)(F)F)CC2)nc1	n	n	n	n	31
Nc1ccc2c(c1)OC1(CCCCC1)O2	n	n	n	n	n
Cc1ccc(CN2C(=O)C(Cc3ccccc3)Nc3ncnc(N4CCN(c5ccccc5)CC4)c32)cc1 (configuration not stated)	n	n	-140.3	n	n
CCN(CCO)C(=O)c1ccc2nc(Cc3cccc(Cl)c3)oc2c1	n	n	n	n	n
Cc1ccc(S(=O)(=O)Nc2cccnc2)cc1C	n	n	n	n	n
Cc1ccc(C(=O)CC(=O)c2ccccc2C)c(O)c1	n	n	-50	n	n
SMILES	Integrin act MD	B2AR arrestin	DRD3 antagonist	mIDH1 inhibitor	D3 ag
Cc1ccccc1NC(=O)Cc1nc(COC(=O)c2ccc(S(C)(=O)=O)c([N+](=O)[O-])c2)cs1	n	n	-73	n	n
COc1ccc(NC(=O)c2coc(=O)c3ccccc23)cc1OC	x	x	x	n	n
O=C(COc1cc(F)ccc1[N+](=O)[O-])N1N=C(c2cccs2)CC1c1ccco1 (configuration not stated)	n	n	-55	n	n
Cc1ccc(S(=O)(=O)N2CCN(C(=O)C3CC3C)CC2)c(C)c1 (configuration not stated)	n	n	-64.1	n	n
Cc1ccccc1NS(=O)(=O)c1ccc(C(=O)NCC(c2ccco2)N(C)C)cc1 (configuration not stated)	n	n	-57	n	n
Cc1cc(OCCOCCN(C)C)ccc1Cl	n	n	n	n	n
Clc1ccc2c(c1)-c1c(cnc3cc(-c4ccccc4)nn13)CO2	x	x	x	n	n
Cc1[nH]nc2c1C(c1ccc(F)cc1)C(C#N)=C(N)O2 (configuration not stated)	n	n	n	n	n
Cc1ccc([C@@H]2CC=C(C(=O)O)[C@H](c3ccc(F)cc3)N2S(=O)(=O)c2ccc(C)cc2)cc1	n	n	-83	n	n
Cc1ccc(-n2ncc3c(N4CCN(Cc5ccccc5)CC4)ncnc32)cc1C	x	x	x	n	33
Cc1ccc(-n2ncc3c(N4CCCC4)ncnc32)c(C)c1	n	n	u	n	n
CC1(C(=O)Nc2cccc(C(F)(F)F)c2)Cc2c(-c3ccc4c(c3)OCO4)ccnc2O1 (configuration not stated)	x	x	-59	x	n
CCOC(=O)C1(C)CCCN1C(=O)c1snnc1C (configuration not stated)	x	x	-51	x	n
C#CC(=O)N(c1cccc(OC)c1)C(C(=O)NC1CCCC1)c1cccs1 (configuration not stated)	n	n	-63.5	n	n
COc1ccc(C2=NN(C(=O)COc3ncnc4ccccc34)C(c3ccco3)C2)cc1 (configuration not stated)	n	n	n	n	n
CCOC(=O)c1cc(-c2ccc(OC)c(S(=O)(=O)NC3CCCCC3)c2)on1	x	x	x	n	n
CCCS(=O)(=O)c1nc(S(=O)(=O)c2ccc(C)cc2)c(N2CCN(C)CC2)s1	n	n	-61.0	n	n
Cc1cccc(Nc2nc(N)nc(CN3CCN(c4ccccc4F)CC3)n2)c1	n	x	-52.6	n	n
O=C(Nc1ccccc1Oc1ccccc1)[C@@H]1O[C@H](CO)[C@H](O)[C@H](O)[C@H]1O	x	x	-162	x	n
Cc1cccc(NC(=O)Cn2c(O)c(N=NC(=O)c3ccccc3O)c3ccccc32)c1	n	n	-71	n	n
CC(=O)Nc1ccc(S(=O)(=O)NCc2cn3c(C)csc3n2)cc1	n	n	-69	n	n
COc1ccccc1N1CCN(S(=O)(=O)c2cccs2)CC1	n	n	n	n	n
COc1cc(Cl)ccc1OC1(C)CCN(Cc2ccc(-c3ccccn3)cc2)C1 (configuration not stated)	x	x	u	x	45
Cc1cccc(C)c1NC(=O)C(C)n1c(-c2ccc(=O)[nH]c2)nc2ccccc21 (configuration not stated)	x	x	n	x	n
O=C(CCCc1ccccc1)c1ccccc1	n	n	n	n	n
SMILES	Integrin act MD	B2AR arrestin	DRD3 antagonist	mIDH1 inhibitor	D3 ag
COc1cccc(C(C)(O)c2nc(-c3ccc(S(C)(=O)=O)cc3)cs2)c1 (configuration not stated)	x	x	n	x	79.9
Cc1ccc(NC(=O)C2CCCN(S(=O)(=O)c3ccc4[nH]c(=O)ccc4c3)C2)cc1Cl (configuration not stated)	x	x	x	n	n
O=C(c1ccc(Br)cc1)N1CCN(CCc2ccncc2)CC1	x	x	x	n	n
O=c1/c(=C/c2ccco2)sc2n1CN(c1ccccc1)CN=2	n	n	n	n	n
O=C(Nc1ccc(S(=O)(=O)NCc2cccnc2)cc1)c1ccccc1Cl	n	n	-82.5	n	n
Cc1cc(C)cc(Cn2cc(CN3CC(N4CCSCC4)CS3(=O)=O)nn2)c1 (configuration not stated)	x	x	-54	x	n
CC(C)(CC(=O)O)CC(=O)N1CCCN(c2nccc(C(F)(F)F)n2)CC1	3.98µM	n	n	n	n
O=C(NCc1ccco1)C(c1ccccc1)N(CC1CCCO1)C(=O)Cn1nnc2ccccc21 (configuration not stated)	n	n	n	n	n
Cc1onc(-c2ccccc2)c1C(=O)NC(=S)Nc1sc2c(c1C#N)CCCC2	u	n	n	n	n
CCCCCCN1CCN(C2CN(Cc3cn(Cc4ccccc4)nn3)S(=O)(=O)C2)CC1 (configuration not stated)	x	x	-51	x	n
Cc1cccc(C)c1-n1nnnc1C(c1ccccc1)N1CCN(C/C=C/c2ccccc2)CC1 (configuration not stated)	x	x	-132.7	x	n
O=C(NCc1ccc(Cl)cc1)c1cc(S(=O)(=O)N2CCCCC2)c[nH]1	n	n	-53.6	n	n
COc1ccc(CCNc2ncnc3c2cnn3-c2cccc(Cl)c2)cc1	x	x	x	n	n
O=C(O)CN1CCNCCN(CC(=O)O)CCNCC1	n	x	n	n	n
